# Measured values as given in PubChem BioAssay (Tox21).
# Records with an inconclusive call do not appear. Values without a mark were called inactive. Activity calls are given as the source filed them. Calls come from the whole dose curve; as a rule, active = well fitted cell-killing curve with a large enough effect in the repeat runs; inconclusive = weak or mixed curves, or effect the other way; inactive = flat fitted curve, though single readings scatter.
# Experiment: qHTS RealTime-Glo MT Cell Viability Assay in HEK293 cells - 40 hour (AID 1224874); note: nearly all actives have a fitted effect of over 50% in size
# Conditions: RealTime-Glo luminescence; max response: active compounds read low
# Description: U.S. Tox21 Program National Center for Advancing Translational Sciences [NCATS] NIH Chemical Genomics Center [NCGC] U.S. Environmental Protection Agency [EPA] National Institutes of Environmental Health Sciences [NIEHS] National Toxicology Program [NTP] U.S. Food and Drug Administration [FDA] Tox21 Assay Overview: Measure of cell viability is critical in the cell-base assay. Analysis of cell viability is necessary for the characterization of cell responses to cytotoxic drugs and environmental stress. A RealTime-Glo MT Cell Viability Assay to monitor cell viability in real time of continues cell culture during 40 hours of compound treatment was used to screen Tox21 10K library compounds in Hek293 cells. The RealTime-Glo MT Cell Viability Assay is a nonlytic, homogeneous, bioluminescent method to measure cell viability in real time using a simple, plate-based method. The assay involves adding NanoLuc luciferase and a cell-permeant prosubstrate to cells in culture. Viable cells reduce the proprietary prosubstrate to generate a substrate for NanoLuc luciferase. This substrate diffuses from cells into the surrounding culture medium, where it is rapidly used by the NanoLuc Enzyme to produce a luminescent signal. The signal correlates with the number of viable cells, making the assay well suited for cytotoxicity studies.
# Tox21 Assay Protocol Summary: The mixture of Hek293 cell suspension and reagents were dispensed at 600cells/6 ul/well in 1536-well tissue culture treated black solid bottom plates using a Multidrop dispenser. After the assay plates were incubated at a 37 C/5% CO2 incubator for 5 hours, 23 nL of compounds dissolved in DMSO, positive and negative controls was transferred to the assay plate by a pintool work station. The plates were incubated at 37 C for 40 hours. The luminescence intensity were measured at 0h, 8h, 16h, 24h, 32h and 40h time points using ViewLux plate reader during compound treatment.
# % is set by controls: 0 for no effect and ±100 for the full control effect; potency is the fitted concentration of half-maximal effect.
SMILES,Potency,max response [%]
Fc1ccc(C2(Cn3cncn3)OC2c2ccccc2Cl)cc1 (stereo not given),27.5 µM (active),
CCC(C)(C)c1cc(-n2nc3ccccc3n2)c(O)c(C(C)(C)CC)c1,22.2 µM (active),
O=C(CCCN1CCC(n2c(=O)[nH]c3ccccc32)CC1)c1ccc(F)cc1,,-27.9
O=[N+]([O-])c1cccc(O)c1,,4.13
CCCCCCI,,-0.352
CC1(C)COP(Oc2ccccc2)OC1,,-1.45
Fc1cc(Br)ccc1CBr,,-0.0441
CNC(=O)Oc1ccccc1C1OCCO1,,-0.764
COP(=S)(OC)Oc1c(Cl)cc(C)cc1Cl,,0.348
Nc1ccccc1Cl,,15.7
COc1ccc(C(=O)N2CCCC2=O)cc1,,-7.3
O=C1OC(c2ccc(O)c(S(=O)(=O)O)c2)(c2ccc(O)c(S(=O)(=O)O)c2)c2c(Br)c(Br)c(Br)c(Br)c21,,11.8
O=NN1CCCCC1,,1.37
CCOC(=O)/C=C(C)/C=C/C[C@@H](C)CCCC(C)C,,8.55
BrCCCCCCBr,,2.7
COC(=O)C(C)Oc1ccc(Oc2ccc(Cl)cc2Cl)cc1 (stereo not given),,-8.07
CCCCOC(=O)c1ccccc1C(=O)O,,1.78
CC(=O)C(Cl)Cl,,7
CC(C(O)c1ccccc1)N(C)C/C=C/c1ccccc1 (stereo not given),,-19.6
CCC1(c2ccccc2)C(=O)NC(=O)NC1=O,,17.3

SMILES,Potency,max response [%]
CCCCC(=O)Cl,,5.77
CC(C)(C)OC(=O)c1ncn2c1[C@@H]1CCCN1C(=O)c1c(Br)cccc1-2,,-21.6
CCCSP(=O)(OCC)Oc1ccc(Br)cc1Cl (stereo not given),,-3.49
CNC(=O)Oc1ccc(N(C)C)c(C)c1,,-14.9
NC(=O)O,,3.48
CCC(=O)C(CCN(C)C)(c1ccccc1)c1ccccc1,,-20.5
CCOP(=S)(Oc1cnc(C(C)(C)C)nc1)OC(C)C (stereo not given),,-10.5
CN1CCC(N(Cc2ccccc2)c2ccccc2)CC1,,0.452
CCOP(=S)(OCC)Oc1cc(-c2ccccc2)on1,,-12.9
OC(c1ccc(F)cc1)(c1cncnc1)c1ccccc1Cl (stereo not given),,-29.2
N#CC(Cl)(Cl)Cl,,3.49
c1ccc(N2CCNCC2)cc1,,16.9
COc1cccc(C(=O)NN(C(=O)c2cc(C)cc(C)c2)C(C)(C)C)c1C,,-10
O=C1OC(CCN2CCCCC2)OC1(c1ccccc1)c1ccccc1 (stereo not given),,5.83
CC(=O)Nc1cc([As](=O)(O)O)ccc1O,,-9.14
ClC(Br)Br,,9.83
Cc1ncc2n1-c1ccc(Cl)cc1C(c1ccccc1F)=NC2,19 µM (active),
CCOc1nc(C(Cl)(Cl)Cl)ns1,,3
O=C(Nc1ccccc1)N(Cc1ccc(Cl)cc1)C1CCCC1,24.5 µM (active),
COC(=O)c1ccccc1S(=O)(=O)NC(=O)N(C)c1nc(C)nc(OC)n1,,10.1
